{"source": "PubChem BioAssay AID1851", "about": "(National Center for Advancing Translational Sciences (NCATS), 2009)", "note": "About 2,600 (16%) of roughly 16,000 compounds were called active. About 20% were inconclusive and are not listed. Not all results are given here. A number with no mark means an inactive call. Calls follow the shape of the dose curve; as a rule, active = well fitted curve in the direction sought with a large enough effect; inconclusive = small, poorly fitted or top-dose-only effect, or effect the other way; inactive = no such curve, though single readings can be large or run the other way. % is scaled to controls: 0 for no effect and ±100 for the full control effect."}
{"biological_target": "Cytochrome P450 2D6 (Homo sapiens) (UniProt P10635)", "sequence (P10635 whole entry, looked up)": "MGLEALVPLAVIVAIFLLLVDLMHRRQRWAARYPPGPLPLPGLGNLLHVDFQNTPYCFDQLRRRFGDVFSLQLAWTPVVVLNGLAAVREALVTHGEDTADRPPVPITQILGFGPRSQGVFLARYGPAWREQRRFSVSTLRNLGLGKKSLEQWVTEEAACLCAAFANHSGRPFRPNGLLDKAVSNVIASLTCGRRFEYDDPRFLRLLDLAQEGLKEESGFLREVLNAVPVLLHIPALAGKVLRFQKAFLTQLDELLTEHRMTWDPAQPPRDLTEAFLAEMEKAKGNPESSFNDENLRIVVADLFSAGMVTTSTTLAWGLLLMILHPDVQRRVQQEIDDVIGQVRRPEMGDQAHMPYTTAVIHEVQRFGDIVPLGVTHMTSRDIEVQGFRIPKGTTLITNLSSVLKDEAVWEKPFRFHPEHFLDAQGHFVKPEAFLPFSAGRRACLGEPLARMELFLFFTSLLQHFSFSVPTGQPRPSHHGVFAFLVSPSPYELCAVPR", "assay": "Cytochrome panel assay with activity outcomes", "conditions": "recombinant CYP, pro-luciferin dealkylation, luminescence, p450-cyp2d6; series mostly up to 57.1 µM; activity, negative = inhibition: at the top concentration"}
{"compound": "C/C(CCN1CCCc2nc(C)c(C)cc21)=N\\OC[C@@H](O)[C@@H]1O[C@@H]2OC(C)(C)O[C@@H]2[C@H]1O", "activity, negative = inhibition": "1.91% [at 11.4 µM]"}
{"compound": "COc1ccc(NC(=O)N2CC[C@@]3(CCCN(S(C)(=O)=O)C3)C2)cc1", "activity, negative = inhibition": "20.3%"}
{"compound": "COc1cc(CNC(C)(C)CO)ccc1OCC(=O)Nc1ccc(Br)cc1", "AC50": "5.01 µM (active)"}
{"compound": "COc1cccc(Nc2ncc3nc(CCc4ccccc4)c(=O)n(Cc4cccs4)c3n2)c1", "activity, negative = inhibition": "-5.85%"}
{"compound": "Cn1cnc([N+](=O)[O-])c1SCC(=O)O", "activity, negative = inhibition": "-1.18% [at 11.4 µM]"}
{"compound": "COc1ccccc1CN1CCC2(CC1)CCN(S(=O)(=O)c1ccccc1)CC2", "AC50": "0.158 µM (active)"}
{"compound": "O=C(Nc1c2c(nn1-c1ccc(F)cc1)CS(=O)(=O)C2)C12CC3CC(CC(C3)C1)C2", "activity, negative = inhibition": "-0.0135%"}
{"compound": "Cn1c(=O)c2c3c(sc2n2cnnc12)CCC3", "activity, negative = inhibition": "21.1%"}
{"compound": "Cc1cccc(N(CC(=O)NC2CCCC2)C(=O)c2cc3cc4cccc(C)c4nc3s2)c1C", "activity, negative = inhibition": "-13%"}
{"compound": "C/C(CC(=O)Nc1ccccn1)=N\\NC(=O)C(=O)Nc1cccc(Cl)c1C", "activity, negative = inhibition": "-0.859%"}
{"compound": "Cc1c2cnccc2c(C)c2c1c1ccccc1n2CCOC(=O)c1ccccc1", "AC50": "3.16 µM (active)"}
{"compound": "Cc1nc(N/N=C/c2ccccc2)nc(N(C)c2ccccc2)c1[N+](=O)[O-]", "activity, negative = inhibition": "4.53%"}
{"compound": "Cc1nnc(SCC(=O)NCC2CCCCC2)n(N)c1=O", "activity, negative = inhibition": "-11.6%"}
{"compound": "CCN(CC)c1ccc2c(Cl)cc(=O)oc2c1", "AC50": "12.6 µM (active)"}
{"compound": "O=C(Cc1cccs1)N/N=C/C(Br)=C/c1ccccc1", "activity, negative = inhibition": "-28.8%"}
{"compound": "Cc1ccc2cc(C(=O)O)c(C)nc2c1", "activity, negative = inhibition": "14.1%"}
{"compound": "CC1CCN(c2ccc(NC(=S)NC(=O)c3ccco3)cc2)CC1", "activity, negative = inhibition": "-0.336%"}
{"compound": "O=C(Nc1cccc(F)c1)N1CC[C@@]2(CCCN(C(=O)c3cnccn3)C2)C1", "activity, negative = inhibition": "-0.771%"}
{"compound": "Cc1cccc(CN2CCN(CC(=O)O)C2=O)c1", "activity, negative = inhibition": "-7.44%"}
{"compound": "COc1ccc(S(=O)(=O)N2CCCN(CCC(=O)Nc3cccc(C(F)(F)F)c3)CC2)cc1", "AC50": "8.91 µM (active)"}
{"compound": "O=C(N/C(=C/c1ccc(Br)cc1)c1nc2ccccc2[nH]1)c1ccco1", "AC50": "12.6 µM (active)"}
{"compound": "CCCCC1(C)Nc2ccccc2-c2nc3ccccc3n21", "note": "(stereo unspecified)", "AC50": "20 µM (active)"}
{"compound": "Cc1ccccc1/C=C1\\OC(=O)c2ccccc21", "activity, negative = inhibition": "-3.09%"}
{"compound": "COc1cc(/C=N/NC(=O)c2ccncc2)ccc1OC(=O)c1ccc([N+](=O)[O-])cc1", "activity, negative = inhibition": "-15.9%"}
{"compound": "CCCn1nc(Oc2nc(NCC)nc(NCC)n2)ccc1=O", "activity, negative = inhibition": "-6.81%"}
{"compound": "O=C(c1cccc(F)c1)N1CCC2(CCCN(Cc3nccs3)C2)CC1", "activity, negative = inhibition": "2.76%"}
{"compound": "O=c1c2ccccc2nc2n1CCc1c-2[nH]c2ccccc12", "activity, negative = inhibition": "-4.05%"}
{"compound": "CC(C)c1nnc(NC(=O)CCC(=O)N2CCN(c3ccccn3)CC2)s1", "activity, negative = inhibition": "19.7%"}
{"compound": "COc1cccc(NC(=S)NNC(=O)C(C)n2nc(C)c([N+](=O)[O-])c2C)c1", "note": "(stereo unspecified)", "activity, negative = inhibition": "-12.1%"}
{"compound": "CCOC(=O)CSCC(NC(=O)OC(C)(C)C)C(=O)OCC", "note": "(stereo unspecified)", "activity, negative = inhibition": "-9.04%"}
{"compound": "Clc1ccc2c(c1)C1=C(C(c3ccncc3)O2)C(c2ccc(Br)cc2)n2ncnc2N1", "note": "(stereo unspecified)", "activity, negative = inhibition": "-28.8%"}
{"compound": "O=C(NCCCN1CCCC1=O)c1ccc(CNS(=O)(=O)c2ccc(F)cc2)cc1", "activity, negative = inhibition": "-13%"}
{"compound": "O=C(O)c1c[nH]c2cc(OCc3ccccc3)ccc2c1=O", "activity, negative = inhibition": "4.69% [at 11.4 µM]"}
{"compound": "CCOc1ccccc1Oc1coc2cc(OC)ccc2c1=O", "AC50": "0.501 µM (active)"}
{"compound": "COCCn1c(=O)[nH]c2cc(C(=O)N3CCN(c4ccccc4OC)CC3)ccc2c1=O", "activity, negative = inhibition": "-8.01%"}
{"compound": "NCCCCCc1nnc(SCc2ccccc2Cl)o1", "AC50": "11.2 µM (active)"}
{"compound": "O=C(NNS(=O)(=O)c1ccccc1)c1cccnc1", "activity, negative = inhibition": "14.2% [at 11.4 µM]"}
{"compound": "COc1ccccc1OCC(=O)NNC(=O)c1cnccn1", "activity, negative = inhibition": "10.5%"}
{"compound": "COC(=O)[C@@]1(Cc2ccc(F)cc2)[C@H]2c3cc(C(=O)N4CCCC4)n(Cc4ccc(S(C)(=O)=O)cc4)c3C[C@H]2CN1C(=O)c1ccccc1", "activity, negative = inhibition": "-15.9%"}
{"compound": "O=C1[C@@H]2[C@H]3[C@H](O)[C@H](O)C/C(=N/OCc4ccccc4)[C@H]3CC[C@H]2C(=O)N1c1ccc(F)cc1F", "activity, negative = inhibition": "-7.87% [at 11.4 µM]"}
{"compound": "COn1c(SCc2cccc(Cl)c2)nc2ccccc2c1=O", "AC50": "0.891 µM (active)"}
{"compound": "N#CC1=C(N)OC2=C(C(=O)CCC2)C12CCC1(CC2)OCCO1", "activity, negative = inhibition": "-8.51%"}
{"compound": "NC(N)=N/N=C\\c1ccc(O)c(C(=O)O)c1", "activity, negative = inhibition": "13.4% [at 11.4 µM]"}
{"compound": "O=C(c1ccco1)N1CCC2(CCCN(C(c3ccccc3)c3ccccc3)C2)CC1", "AC50": "10 µM (active)"}
{"compound": "Cc1c(NC(=S)N/N=C/c2ccc(O)cc2)c(=O)n(-c2ccccc2)n1C", "activity, negative = inhibition": "4.58%"}
{"compound": "Cc1ccc(C(c2nnnn2CC2CCCO2)N2CCN(C(=O)c3ccco3)CC2)cc1", "note": "(stereo unspecified)", "activity, negative = inhibition": "-15.5%"}
{"compound": "CCCn1c(CC)nc([N+](=O)[O-])c1S(=O)(=O)c1ccccc1", "activity, negative = inhibition": "-12%"}
{"compound": "COc1ccc(S(N)(=O)=O)cc1C(=O)NCCCN1CCN(c2ccc(C)cc2)CC1", "activity, negative = inhibition": "5.97%"}
{"compound": "COc1cccc(/C(O)=C2/C(=O)C(=O)N(Cc3cccnc3)C2c2ccco2)c1", "note": "(stereo unspecified)", "activity, negative = inhibition": "1.15%"}
{"compound": "C=CCNc1nc(Cl)nc(Nc2ccc(OC)cc2)n1", "activity, negative = inhibition": "-1.99%"}
{"compound": "CCC(c1nnnn1CC1CCCO1)N(CCN1CCOCC1)Cc1cc2cc(C)ccc2[nH]c1=O", "note": "(stereo unspecified)", "activity, negative = inhibition": "-8.76%"}
